A number with no mark means an inactive call.

The test system of this test is Vero E6 infected with SARS-CoV-2. The test can be described thus: SARS-CoV-2 infection rate relative to infected DMSO; higher = more infection, active = 60 or less. Particulars: 24 h.
As to `O=C(Oc1cccc2cccnc12)c1ccccc1` [benzoxiquine] (10 µM), the SARS-CoV-2 infection rate is 97%.

Take `O=C(O)CCCCCCCC(=O)O` [azelaic-acid] (10 µM): the SARS-CoV-2 infection rate was 104%.

As to `COc1cc(N)cn[n+]1-c1ccccc1` [amezinium] (10 µM), the SARS-CoV-2 infection rate is 100%.

Turning to `C[C@H]1CNCCCN1S(=O)(=O)c1cccc2cncc(F)c12` [ripasudil] (10 µM), the SARS-CoV-2 infection rate is 112%.

Take `CCCCOc1ccc(C(=O)CCN2CCCCC2)cc1` [dyclonine] (10 µM): the SARS-CoV-2 infection rate was 91.5%.

With `COCCNC(=O)COc1ccc(OCCNC[C@H](O)COc2ccccc2)cc1` (10 µM), the SARS-CoV-2 infection rate is 102%.

Consider `O=C(O)c1cc(O)c2ccc(Cl)cc2n1` [7-chlorokynurenic-acid] (10 µM), for which the SARS-CoV-2 infection rate was 110%.

On to `CC(C)n1c(/C=C/[C@@H](O)C[C@@H](O)CC(=O)O)c(-c2ccc(F)cc2)c2ccccc21` [fluvastatin] (0.833333 µM), for which the SARS-CoV-2 infection rate is 115%.

Regarding `CC(C)(OCc1nn(Cc2ccccc2)c2ccccc12)C(=O)O` [bindarit] (10 µM), the SARS-CoV-2 infection rate is 112%.

In the case of `Cc1cc(C(=O)Nc2cccc(C(=O)Nc3cccc(C(F)(F)F)c3)c2)on1` (10 µM), the SARS-CoV-2 infection rate was 115%.

The values above are taken from the supplement of paper PMC13380429.
